# Test results from the supplement of paper PMC8728848.
# The full list was thinned out, with the strongest signals kept by preference.
# B1: PNA (Arachis hypogaea), P02872 (protein)
# chain: MKPFCVFLTFFLLLAASSKKVDSAETVSFNFNSFSEGNPAINFQGDVTVLSNGNIQLTNLNKVNSVGRVLYAMPVRIWSSATGNVASFLTSFSFEMKDIKDYDPADGIIFFIAPEDTQIPAGSIGGGTLGVSDTKGAGHFVGVEFDTYSNSEYNDPPTDHVGIDVNSVDSVKTVPWNSVSGAVVKVTVIYDSSTKTLSVAVTNDNGDITTIAQVVDLKAKLPERVKFGFSASGSLGGRQIHLIRSWSFTSTLITTTRRSIDNNEKKIMNMASA
# Columns and labels:
# Experiment in all cases: glycan array binding signal (z-score within array); higher = stronger binding
# Conditions in all cases: glycan notation: IUPAC condensed, linker removed
# [1] = molecular target: Glc(a1-6)Glc(a1-6)Glc(a1-6)Glc
# Outline: (§1)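 The binding signal is a Z-score computed within each array. Data were drawn from 3228 arrays in the Consortium for Functional Glycomics database, restricted to those with a known protein sequence. Scores were averaged over arrays of the same protein sequence at different concentrations or buffers, and over linkers, and negative values can be taken as non-binding.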
# [2] = molecular target: Glc(b1-4)Glc(b1-4)Glc(b1-4)Glc(b1-4)Glc(b1-4)Glc(b1-4)Glc(b1-4)Glc(b1-4)Glc
# Outline: as §1
# [3] = molecular target: Glc(b1-4)Glc(b1-4)Glc(b1-4)Glc(b1-4)Glc(b1-4)Glc(b1-4)Glc(b1-4)Glc(b1-4)Glc(b1-4)Glc
# Outline: as §1
# [4] = molecular target: Glc(b1-4)Glc(b1-4)Glc(b1-4)Glc(b1-4)Glc(b1-4)Glc(b1-4)Glc(b1-4)Glc(b1-4)Glc(b1-4)Glc(b1-4)Glc
# Outline: as §1
# [5] = molecular target: Glc(b1-4)Glc(b1-4)Glc(b1-4)Glc(b1-4)Glc(b1-4)Glc(b1-4)Glc(b1-4)Glc(b1-4)Glc(b1-4)Glc(b1-4)Glc(b1-4)Glc
# Outline: as §1
# [6] = molecular target: Glc(b1-4)Glc(b1-4)Glc(b1-4)Glc(b1-4)Glc(b1-4)Glc(b1-4)Glc(b1-4)Glc(b1-4)Glc(b1-4)Glc(b1-4)Glc(b1-4)Glc(b1-4)Glc
# Outline: as §1
# [7] = molecular target: GlcA(b1-3)Gal
# Outline: as §1
# [8] = molecular target: GlcA3S(b1-3)Gal(b1-4)GlcNAc(b1-2)Man
# Outline: as §1
# [9] = molecular target: GlcNAc(b1-2)Gal(b1-3)GalNAc
# Outline: as §1
# [10] = molecular target: GlcNAc(b1-2)Man(a1-3)[GlcNAc(b1-2)Man(a1-6)]Man(b1-4)GlcNAc(b1-4)GlcNAc
# Outline: as §1
# [11] = molecular target: GlcNAc(b1-3)Gal(b1-4)GlcNAc(b1-2)Man(a1-3)[GlcNAc(b1-3)Gal(b1-4)GlcNAc(b1-2)Man(a1-6)]Man(b1-4)GlcNAc(b1-4)GlcNAc
# Outline: as §1
# [12] = molecular target: GlcNAc(b1-3)Gal(b1-4)GlcNAc(b1-2)Man(a1-3)[GlcNAc(b1-3)Gal(b1-4)GlcNAc(b1-2)Man(a1-6)]Man(b1-4)GlcNAc(b1-4)[Fuc(a1-6)]GlcNAc
# Outline: as §1
# [13] = molecular target: GlcNAc(b1-3)Gal(b1-4)GlcNAc(b1-3)Gal(b1-4)GlcNAc(b1-3)Gal(b1-4)GlcNAc(b1-3)Gal(b1-4)GlcNAc(b1-2)[GlcNAc(b1-3)Gal(b1-4)GlcNAc(b1-3)Gal(b1-4)GlcNAc(b1-3)Gal(b1-4)GlcNAc(b1-3)Gal(b1-4)GlcNAc(b1-6)]Man(a1-6)[GlcNAc(b1-3)Gal(b1-4)GlcNAc(b1-3)Gal(b1-4)GlcNAc(b1-3)Gal(b1-4)GlcNAc(b1-3)Gal(b1-4)GlcNAc(b1-2)Man(a1-3)]Man(b1-4)GlcNAc(b1-4)[Fuc(a1-6)]GlcNAc
# Outline: as §1
# [14] = molecular target: GlcNAc(b1-3)Gal(b1-4)GlcNAc(b1-6)[Gal(b1-3)]GalNAc
# Outline: as §1
# [15] = molecular target: GlcNAc(b1-3)[GlcNAc(b1-6)]Gal
# Outline: as §1
# [16] = molecular target: GlcNAc(b1-3)[GlcNAc(b1-6)]Gal(b1-4)GlcNAc(b1-3)[GlcNAc(b1-6)]Gal(b1-4)GlcNAc(b1-3)Gal(b1-4)Glc
# Outline: as §1
# [17] = molecular target: GlcNAc(b1-4)GlcNAc
# Outline: as §1
# [18] = molecular target: GlcNAc(b1-4)GlcNAc(b1-4)GlcNAc(b1-4)GlcNAc
# Outline: as §1
# [19] = molecular target: HexA(a1-3)GalNAc4S(b1-4)GlcA(b1-3)GalNAc4S(b1-4)GlcA(b1-3)GalNAc4S(b1-4)GlcA(b1-3)GalNAc4S(b1-4)GlcA(b1-3)GalNAc4S(b1-4)GlcA(b1-3)GalNAc4S(b1-4)GlcA(b1-3)GalNAc4S
# Outline: as §1
# [20] = molecular target: Man(a1-2)Man(a1-6)[Man(a1-3)]Man(a1-6)[Man(a1-2)Man(a1-2)Man(a1-3)]Man(b1-4)GlcNAc(b1-4)GlcNAc
# Outline: as §1
# [21] = molecular target: Neu5Ac(a2-3)Gal
# Outline: as §1
# [22] = molecular target: Neu5Ac(a2-3)Gal(b1-3)GalNAc(b1-3)Gal(a1-4)Gal(b1-4)Glc
# Outline: as §1
# [23] = molecular target: Neu5Ac(a2-3)Gal(b1-3)GlcNAc(b1-2)Man(a1-3)[Neu5Ac(a2-3)Gal(b1-3)GlcNAc(b1-2)Man(a1-6)]Man(b1-4)GlcNAc(b1-4)GlcNAc
# Outline: as §1
# [24] = molecular target: Neu5Ac(a2-3)Gal(b1-3)[Neu5Ac(a2-3)Gal(b1-4)]GlcNAc
# Outline: as §1
# [25] = molecular target: Neu5Ac(a2-3)Gal(b1-3)[Neu5Ac(a2-6)]GalNAc
# Outline: as §1
# [26] = molecular target: Neu5Ac(a2-3)Gal(b1-4)GlcNAc(b1-2)Man(a1-3)[Neu5Ac(a2-3)Gal(b1-4)GlcNAc(b1-2)Man(a1-6)]Man(b1-4)GlcNAc(b1-4)GlcNAc
# Outline: as §1
# [27] = molecular target: Neu5Ac(a2-3)Gal(b1-4)GlcNAc(b1-2)Man(a1-3)[Neu5Ac(a2-3)Gal(b1-4)GlcNAc(b1-2)Man(a1-6)]Man(b1-4)GlcNAc(b1-4)[Fuc(a1-6)]GlcNAc
# Outline: as §1
# [28] = molecular target: Neu5Ac(a2-3)Gal(b1-4)[Fuc(a1-3)]GlcNAc6S
# Outline: as §1
# [29] = molecular target: Neu5Ac(a2-3)Gal(b1-4)[Qui(a1-3)]GlcNAc(b1-3)Gal
# Outline: as §1
# [30] = molecular target: Neu5Ac(a2-3)GalNBz(b1-4)GlcNAc
# Outline: as §1
# [31] = molecular target: Neu5Ac(a2-3)[GalNAc(b1-4)]Gal(b1-3)GalNAc(b1-4)[Neu5Ac(a2-3)]Gal(b1-4)Glc
# Outline: as §1
# [32] = molecular target: Neu5Ac(a2-3)[GalNAc(b1-4)]Gal(b1-4)GlcNAc
# Outline: as §1
# [33] = molecular target: Neu5Ac(a2-6)Gal(b1-4)GlcNAc(b1-2)Man(a1-3)[Neu5Ac(a2-6)Gal(b1-4)GlcNAc(b1-2)Man(a1-6)]Man(b1-4)GlcNAc(b1-4)[Fuc(a1-6)]GlcNAc
# Outline: as §1
# [34] = molecular target: Neu5Ac(a2-6)Gal(b1-4)GlcNAc(b1-3)[Neu5Ac(a2-6)Gal(b1-4)GlcNAc(b1-6)]Gal(b1-4)Glc
# Outline: as §1
# [35] = molecular target: Neu5Ac(b2-3)Gal(b1-4)Glc
# Outline: as §1
# [36] = molecular target: Neu5Ac9Ac(a2-3)Gal(b1-4)GlcNAc
# Outline: as §1
# [37] = molecular target: Neu5Ac9Ac(a2-3)Gal(b1-4)[Fuc(a1-3)]GlcNAc
# Outline: as §1
# [38] = molecular target: Neu5Gc(a2-6)GalNAc
# Outline: as §1
# [39] = molecular target: Xyl(b1-4)Xyl(b1-4)Xyl(b1-4)Xyl(b1-4)Xyl(b1-4)Xyl
# Outline: as §1
binder,measurement,setting,value
B1,glycan array binding signal (z-score),[1],-0.136
same,glycan array binding signal (z-score),[2],0.924
same,glycan array binding signal (z-score),[3],1.4
same,glycan array binding signal (z-score),[4],2.88
same,glycan array binding signal (z-score),[5],1.98
same,glycan array binding signal (z-score),[6],2.23
same,glycan array binding signal (z-score),[7],-0.167
same,glycan array binding signal (z-score),[8],-0.368
same,glycan array binding signal (z-score),[9],-0.177
same,glycan array binding signal (z-score),[10],-0.143
same,glycan array binding signal (z-score),[11],0.227
same,glycan array binding signal (z-score),[12],0.22
same,glycan array binding signal (z-score),[13],1.96
same,glycan array binding signal (z-score),[14],5.04
same,glycan array binding signal (z-score),[15],-0.195
same,glycan array binding signal (z-score),[16],2.02
same,glycan array binding signal (z-score),[17],-0.113
same,glycan array binding signal (z-score),[18],-0.195
same,glycan array binding signal (z-score),[19],-0.195
same,glycan array binding signal (z-score),[20],-0.178
same,glycan array binding signal (z-score),[21],-0.171
same,glycan array binding signal (z-score),[22],-0.112
same,glycan array binding signal (z-score),[23],-0.061
same,glycan array binding signal (z-score),[24],-0.21
same,glycan array binding signal (z-score),[25],-0.176
same,glycan array binding signal (z-score),[26],-0.148
same,glycan array binding signal (z-score),[27],-0.306
same,glycan array binding signal (z-score),[28],-0.225
same,glycan array binding signal (z-score),[29],-0.195
same,glycan array binding signal (z-score),[30],-0.195
same,glycan array binding signal (z-score),[31],-0.195
same,glycan array binding signal (z-score),[32],-0.138
same,glycan array binding signal (z-score),[33],-0.21
same,glycan array binding signal (z-score),[34],-0.195
same,glycan array binding signal (z-score),[35],-0.195
same,glycan array binding signal (z-score),[36],-0.073
same,glycan array binding signal (z-score),[37],-0.195
same,glycan array binding signal (z-score),[38],-0.162
same,glycan array binding signal (z-score),[39],-0.195
